Source: ChEMBL document CHEMBL4513216, “Probing the Open Global Health Chemical Diversity Library for Multistage-Active Starting Points for Next-Generation Antimalarials” (ACS Infect Dis, 2020)
The whole screen tested about 69,000 compounds, of which about 8,600 (12%) showed an effect of 50% or more. The entries come from a sample that favours strong results as a whole.

Tested on: Plasmodium berghei
Test: Screen against P. berghei liver stage (PbLuc), transformed with Luciferase, at 10uM
Type: functional, HepG2
Details: tested at 10 uM

Point of comparison: `CN1CC(C(=O)NC2(c3ccc(Cl)cc3)CCOCC2)CC1=O` (configuration not stated), INHIBITION 8.31%. Against it:
- COCC(=O)N1C[C@@H](OCc2cccnc2)[C@H]2OCCC[C@@H]21 — higher, 26.5%
- Cc1ccc(S(N)(=O)=O)cc1C(=O)NC1CCCC1 — higher, 12.2%
- CC(=O)N1CCCC(c2ccnc(Nc3cnccn3)c2)C1 (configuration not stated) — lower, -9%
- O=C(NCC(CO)Cc1cccc(OC(F)(F)F)c1)c1cnccn1 (configuration not stated) — higher, 30.8%
- O=C(Cc1csc(-c2ccsc2)n1)N1CCN(c2cnccn2)CC1 — lower, -40.2%
- Cc1nc(C)n(CC2CCCN(CCC(=O)NC3CCCCC3)C2)n1 (configuration not stated) — lower, -4.16%
- NC(=O)c1c(NC(=O)CCCC(=O)O)sc2c1CCc1ccccc1-2 — higher, 33%
- Cc1nn(C)c(C)c1-c1nccnc1CC1CCNCC1 — lower, -17.9%
- CCc1c(C)nn2c(O)cc(C3CCN(C(=O)c4ccn(C)n4)C3)nc12 (configuration not stated) — lower, 3.623%
- c1cnc(N2C[C@@H]3COC[C@]3(COCC3CCCC3)C2)nc1 — higher, 15.4%
- CN(C)[C@@H]1CCN(CC2CC2)[C@H]1Cc1cnn(C)c1 — lower, 1.94%
- CN1CC(=O)N(c2cnn(C)c2)CC12CCN(Cc1ccccc1)C2 (configuration not stated) — higher, 21.8%
- CC1CCN(CCNC(=O)c2sccc2C2CC2)CC1 — higher, 81.5%
- O=C(NCC(=O)N1CCCCC1)c1sccc1C1CC1 — higher, 17.2%
- CN1CCN(CCNC(=O)c2sccc2C2CC2)CC1 — higher, 31.6%
- CCc1nc(C)c(C(=O)NCCN2CCC(C)CC2)s1 — higher, 15.6%
- O=C(c1sccc1C1CC1)N1CCN(c2ncccn2)CC1 — higher, 49.1%
- O=C(NCC(=O)N1CCN(c2ccccc2)CC1)c1sccc1C1CC1 — higher, 92%
- Cc1cc(C)n(-c2nc(C(=O)NCCN3CCC(C)CC3)cs2)n1 — higher, 61%
- Cc1cc(C)n(-c2nc(C(=O)NCCS(=O)(=O)N3CCCCC3)cs2)n1 — lower, 0.696%
- CC1CCN(CCNC(=O)c2scnc2Cl)CC1 — higher, 40.2%
- COc1ccccc1NC(=O)NCc1nnc(SC)n1C — lower, 8.125%
- N#CC1(C(=O)N2CCCN(Cc3cscn3)CC2)CCCCC1 — lower, -54.6%
- CC(C)C(=O)N1CCCC(Cc2ncccn2)C1 (configuration not stated) — higher, 32.7%
- CC(C)CCCC1CN(C(=O)c2cnc[nH]2)CCO1 (configuration not stated) — lower, -10.5%
- Cc1ccc(CNC(c2ccc(F)cc2)c2nccn2C)o1 (configuration not stated) — higher, 52.6%
- CSc1ccc(CNC(c2ccc(F)cc2)c2nccn2C)cc1 (configuration not stated) — lower, -1.6%
- COc1ccccc1C(NCc1ccc(SC)cc1)c1nccn1C (configuration not stated) — higher, 29.06%
- CSc1ccc(CNC(c2ccccc2)c2nccn2C)cc1 (configuration not stated) — higher, 79.1%
- CSc1ccc(CNC(c2ccccc2F)c2nccn2C)cc1 (configuration not stated) — lower, -27.24%
- Cn1ccnc1C(NCc1ccccc1)c1ccc(F)cc1 (configuration not stated) — higher, 32.9%
- Cn1ccnc1C(NCc1csc(Br)c1)c1ccccc1 (configuration not stated) — higher, 51.6%
- COc1cc(CNC(c2ccccc2)c2nccn2C)cc(OC)c1 (configuration not stated) — lower, -76.15%
- COc1cccc(C(NCc2ccc(SC)cc2)c2nccn2C)c1 (configuration not stated) — higher, 51.2%
- COc1c(CNC(c2ccccc2)c2nccn2C)c(C)nn1C (configuration not stated) — higher, 39.4%
- Cc1ccc(CNC(c2cccc(F)c2)c2nccn2C)o1 (configuration not stated) — higher, 24.2%
- Cn1ccnc1C(NCc1ccc(Br)cc1)c1ccccc1 (configuration not stated) — lower, -32.9%
- CC(=O)NCCCNC(=O)Nc1ccccc1-n1nc(C)cc1C — higher, 9.06%
- COc1ccccc1C(=O)NS(=O)(=O)c1cccc(C#N)c1 — higher, 25.1%
- COc1cc(CN)c(OC)c2c1OCO2 — lower, -3.48%
- CCCS(=O)(=O)N1CCC2(CN(c3ccsc3)C(=O)CN2C)C1 (configuration not stated) — lower, -24.2%
- Cc1oncc1C(=O)N1CC[C@H]2C[C@H](c3ccncn3)O[C@@H]2C1 — higher, 11.3%
- Cn1ncc(Cl)c1C(=O)N1CCC(c2nnsc2S(C)(=O)=O)CC1 — lower, -9.2465%
- Cc1cc(C)cc(CNC(c2ccccc2)c2nccn2C)c1 (configuration not stated) — higher, 41.15%
- Cc1ccc(CNC(c2ccccc2)c2nccn2C)cc1C (configuration not stated) — higher, 54.9%
- Cc1ccc(CNC(c2ccccc2)c2nccn2C)cc1 (configuration not stated) — higher, 33.6%
- Cc1cc(CN2CCCC2c2noc(C(C)C)n2)on1 (configuration not stated) — higher, 47%
- O=C(O)c1cncc(Cc2ccc(F)cc2)c1 — lower, -3.02%
- CCN(Cc1ccoc1)C(=O)c1ccc(C)c(S(N)(=O)=O)c1 — lower, -2.97%
- CCN(Cc1ccoc1)C(=O)c1cc(C)c(C)c(S(N)(=O)=O)c1 — lower, -5.94%
- CCN(Cc1ccncc1)C(=O)c1cc(C)c(C)c(S(N)(=O)=O)c1 — higher, 52.8%
- CC(C)(C)C(=O)NCC(=O)NCCc1nc(C(F)(F)F)cs1 — higher, 15%
- COc1cc(Cl)cc(C(=O)N2CCC3(CC2)CNC(=O)C3)c1 — higher, 13.7%
- CN(C)C(=O)N1CCN(C(=O)c2cccc(Cl)c2)CC2(CNC(=O)C2)C1 (configuration not stated) — higher, 79.6%
- CN(C)C(=O)N1CCN(C(=O)c2ccccc2)CC2(CNC(=O)C2)C1 (configuration not stated) — lower, -0.804%
- CN(C)C(=O)N1CCN(C(=O)c2ccc(Cl)cc2)CC2(CNC(=O)C2)C1 (configuration not stated) — higher, 21.7%
- O=C1CC2(CCN(C(=O)c3cccc(Cl)c3)CC2)CN1 — higher, 55.7%
- CS(=O)(=O)N1CCN(C(=O)c2cccc(Cl)c2)CC2(CNC(=O)C2)C1 (configuration not stated) — higher, 13.7%
- O=C(Cc1noc2ccccc12)N1CCC(Nc2cccnn2)CC1 — higher, 43.3%
- CC(C)(C)c1n[nH]c(C2CN(C(=O)c3cc(C4CC4)on3)CCO2)n1 (configuration not stated) — higher, 35.5%
- O=C(CCCNc1ncccn1)N1CCCC(n2cncn2)C1 (configuration not stated) — higher, 27.6%
- O=C([C@H]1CN(Cc2nccs2)C[C@H]2OCC[C@@H]12)N1CCCCO1 — higher, 22.2%
- CCOC1(C)C(=O)c2ccccc2N1Nc1ccccc1C(=O)CC (configuration not stated) — higher, 67.3%
- CCC(=O)c1ccccc1NN1c2ccccc2C(=O)C1(C)OC (configuration not stated) — higher, 17.6%
- CCC(=O)c1ccc(Br)cc1NN1c2cc(Br)ccc2C(=O)C1(C)OC (configuration not stated) — higher, 70.6%
- CC(NC(=O)N1CCNC(=O)CC1)c1ccc(C(F)(F)F)cc1 (configuration not stated) — higher, 48.2%
- Cc1cc2n(n1)[C@@H](C(F)(F)F)C[C@@H](C1CCN(C(=O)C(C)C)CC1)N2 — lower, -26.2%
- Cc1cnc(C(=O)N2CCCC(c3c(C)c(=O)nc4n3CCC4)C2)cn1 (configuration not stated) — lower, -17.7%
- O=S(=O)(NCc1ccccc1)N1CCN(c2ncccn2)CC1 — higher, 31%
- N#Cc1cccnc1N1CCN(S(=O)(=O)NCc2ccccc2)CC1 — higher, 11.5%
- O=S(=O)(NCc1ccccc1)N1CCCN(c2ccncc2)CC1 — higher, 71.3%
- Cc1ccccc1C(CNc1ncnc2c1CCNC2)N(C)C (configuration not stated) — lower, -2.98%
- Cc1[nH]c2ccc(C#N)cc2c1CCNc1ncnc2c1CCNCC2 — higher, 44.3%
- Cc1[nH]c2ccc(Cl)cc2c1CCNc1ncnc2c1CCNC2 — higher, 92.5%
- Cc1cccc(=O)n1CCCNc1ncnc2c1CCNCC2 — lower, -1.98%
- Cc1[nH]c2ccccc2c1CCNc1ncnc2c1CCNCC2 — higher, 72.1%
- Cc1ccccc1C(CNc1ncnc2c1CCNCC2)N(C)C (configuration not stated) — lower, -59.8%
- c1cnn(CCN2CCOC(Cn3cccn3)C2)c1 (configuration not stated) — lower, -59.4%
- CCCOCC(=O)N1CCc2nc(NC)nc(C(=O)N3CCCC3)c2C1 — lower, -5.08%
- CN(C)c1ccc(C(=O)N2CCN(c3cnccn3)CC2)cn1 — lower, 2.1%
- Cc1nn(C)c2ncc(CN3CCN(c4ncccn4)CC3)cc12 — lower, 7.3%
- CCC(C)NC(=O)CS(=O)(=O)Cc1cc(Cl)c2c(c1)OCCCO2 (configuration not stated) — lower, -58.7%
- CCOC(=O)C1(O)CCN(C(=O)Nc2cccc(CC)c2)CC1 — lower, -41.8%
- COc1c(C2CCCN2C(=O)c2ccnc(C)n2)c(C)nn1C (configuration not stated) — lower, 3.73%
- Cc1nn(C)cc1CN1CCCCCC1c1ccc(Cl)cc1 (configuration not stated) — higher, 13.6%
- CCc1noc(C(C)N2CCN(c3ncnc4sccc34)CC2)n1 (configuration not stated) — higher, 61.7%
- CCc1noc(C(C)N2CCN(C)CC2)n1 (configuration not stated) — lower, -5.25%
- Cc1noc(C(C)N2CCN(c3ncnc4sccc34)CC2)n1 (configuration not stated) — higher, 68.8%
- Cc1noc(C(C)N2CCN(c3ncnc4ccccc34)CC2)n1 (configuration not stated) — higher, 51.3%
- CCOc1cc(C)nc(N2CCN(C(C)c3nc(C)no3)CC2)n1 (configuration not stated) — higher, 18.7%
- CCc1cc(C)nc(N2CCN(C(C)c3nc(C)no3)CC2)n1 (configuration not stated) — higher, 53.4%
- COc1cc(C)nc(N2CCN(C(C)c3nc(C)no3)CC2)n1 (configuration not stated) — lower, -72.5%
- Cc1noc(C(C)N2CCC(c3nc4ccccc4[nH]3)CC2)n1 (configuration not stated) — higher, 35.4%
- Cc1noc(C(C)N2CCN(Cc3ccco3)CC2)n1 (configuration not stated) — higher, 34.7%
- CCc1noc(C(C)N2CCN(c3ccc(C#N)cn3)CC2)n1 (configuration not stated) — lower, -25.3%
- Cc1cnc(CN2CCN(C(C)c3nc(C)no3)CC2)cn1 (configuration not stated) — lower, -14.8%
- COc1ccnc(N2CCN(C(C)c3nc(C)no3)CC2)n1 (configuration not stated) — higher, 22.6%
- Nc1ccnc(N2C[C@H](O)[C@@H](N3CCN(c4ccccn4)CC3)C2)n1 — higher, 37.2%
- O=C([C@H]1C[C@H]2CN(c3ncc(F)cn3)C[C@@H]1O2)N1CCOCC1 — higher, 17.7%
- CC1CN(CC(=O)NC2CCOCC2)CCN1Cc1nccn1C (configuration not stated) — higher, 29.305%
- CCCOc1cccc(C(=O)Oc2cc(=O)n3cccc(C)c3n2)c1 — higher, 22.6%
- Cc1ncncc1C(=O)N1CCCC1c1c(C)nn(C)c1Cl (configuration not stated) — lower, 1.78%
- Cc1cnc(C(=O)N2C[C@@H]3CC[C@H]2CN(c2cnccn2)C3)cn1 — lower, -55.1%
- O=C(C1CCCCC1)N1CCN(Cc2nc(-c3ccco3)no2)CC1 — higher, 23.7%
- COC(=O)c1ccoc1CN(C)CC(=O)N(C)C — higher, 22.8%
- NC(=O)CN1CCOCC(Cc2ccccc2Cl)C1 (configuration not stated) — higher, 11.1%
